Screening results deposited in PubChem BioAssay by several laboratories.
Sampled rows, rich in hits. Any-hit rate of the full collection: about 6.7%.
BoNT F protease = BoNT/F light chain protease inhibitors, primary screen, biochemical, flow cytometry, MLPCN library. inhibition, % at 10 µM. actives 0.22% (n = 360,000). AID 588497, 2011. Botulinum neurotoxin type F light chain protease (Clostridium botulinum). Multiplex microsphere protease cleavage assay; in the data active means inhibition above about 35%, passing the limit was not always enough; inconclusive means no clear call, values can overlap the other calls
Anthrax LF inh2 = Bacillus anthracis LF protease inhibitors, primary screen, biochemical, multiplex microsphere, MLPCN library; actives 0.12% (n = 360,000); AID 588501, 2011; inhibition, % at 10 µM; Lethal factor (Bacillus anthracis), P15917; multiplex microsphere protease cleavage assay
Mtb FBA inh = Mtb FBA enzyme inhibitors, primary screen, biochemical, fluorescence, strain H37Rv. purified M. tuberculosis FBA, fluorescence read-out. inhibition, % at 1 µM. actives 2.3% (n = 360,000); in the data active means inhibition above about 27%
Target sequence (P9WQA3 whole entry, looked up): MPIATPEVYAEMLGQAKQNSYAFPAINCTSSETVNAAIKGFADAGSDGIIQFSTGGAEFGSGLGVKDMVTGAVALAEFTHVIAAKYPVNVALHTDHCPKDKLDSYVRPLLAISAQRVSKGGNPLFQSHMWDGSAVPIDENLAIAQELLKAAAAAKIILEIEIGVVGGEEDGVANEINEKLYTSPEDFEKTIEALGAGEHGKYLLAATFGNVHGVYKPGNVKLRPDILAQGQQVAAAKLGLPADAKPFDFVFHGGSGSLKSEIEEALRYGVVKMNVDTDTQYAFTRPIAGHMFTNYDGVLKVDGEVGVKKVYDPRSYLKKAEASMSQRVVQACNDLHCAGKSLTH
BoNT-A LC inh2 = BoNT/A light chain protease inhibitors, primary screen, biochemical, flow cytometry, MLPCN library. Botulinum neurotoxin type A light chain protease (Clostridium botulinum A str. ATCC 3502). multiplex microsphere protease substrate cleavage. inhibition, % at 10 µM. actives 0.17% (n = 360,000). AID 588499, 2011
GDH-TPI counter = GDH-TPI coupling enzyme inhibitors, primary screen, artefact control for M. tuberculosis FBA inhibitor project, biochemical, absorbance, full deck. GDH-TPI coupled enzyme counterscreen, NADH absorbance. inhibition, % at 4.8 µM. actives 1.2% (n = 360,000). AID 588335, 2011; in the data active means inhibition above about 30%
Autofluor counter = compound fluorescence in toxin protease inhibitor counterscreen; compound autofluorescence counterscreen, microsphere flow cytometry; active compounds read high; actives 3.1% (n = 360,000); fluorescence intensity (no concentration beside the values); in the data active means fluorescence intensity above about 16000; inconclusive means no clear call, values can overlap the other calls
Numbers stand for hits; . = inactive; ? = inconclusive; / = no result shown; + = active, no number. Unless noted, no stated cut-off is given here; in the data, active means inhibition above about 30%; inconclusive means no clear call, values can overlap the other calls; inactive means below that.

SMILES | BoNT F protease | Anthrax LF inh2 | Mtb FBA inh | BoNT-A LC inh2 | GDH-TPI counter | Autofluor counter
O=C(CSc1nncs1)NC(=O)NCc1ccccc1 | . | . | . | . | . | .
CCN(CCCNC(=O)COc1cc(=O)n(C)c2ccccc12)c1cccc(C)c1 | . | . | . | . | . | 17522
O=C1C2C3C=CC(C3)C2C(=O)N1c1n[nH]c(-c2cccnc2)n1 (stereo unspecified) | . | . | . | . | . | .
COc1ccc(CCNC(=O)C2CCN(S(=O)(=O)N3CCC(C)CC3)CC2)cc1OC | . | . | . | . | . | .
Nc1nc(=S)c2ncn([C@@H]3O[C@H](CO)[C@@H](O)[C@H]3O)c2[nH]1 | . | . | . | . | . | .
O=c1oc2ccccc2c2c1SC(C(F)(F)F)C2 (stereo unspecified) | . | . | + | . | . | .
COC(=O)c1sc(NC(=O)c2cc3c(s2)CCCC3)nc1C | . | . | . | . | . | 25221
Cc1cc(NC(=O)c2sc3ccccc3c2O)no1 | . | . | + | . | . | .
c1ccc(-n2ncc3c(NCCCN4CCOCC4)ncnc32)cc1 | . | . | . | . | . | 18090
O=C(Nc1cccnc1)c1c(F)cccc1F | . | . | . | ? | . | 16636
CSc1ccc(C=NNc2ccc(S(=O)(=O)Nc3ccccc3C(=O)O)cc2[N+](=O)[O-])cc1 | . | . | . | . | . | .
N[C@@H](Cc1c[nH]c2ccccc12)c1nnc(SCc2ccc(F)cc2)o1 | . | . | . | ? | . | 24676
COc1ccc([C@H]2C(C#N)=C([S-])N[C@](C)(O)[C@@H]2[n+]2ccccc2)cc1 | . | . | . | . | . | .
COc1cc(OC)cc(-c2nc3cc(C)ccc3o2)c1 | . | . | . | . | . | 22263
COC(=O)c1ccc(NC(=O)CNC(=O)c2sc3ccccc3c2Cl)cc1 | ? | . | . | . | . | ?
NS(=O)(=O)c1ccc(-n2nncc2C23CC4CC(CC(C4)C2)C3)cc1 | . | . | . | . | . | .
O=C1CCC(c2ccccc2)N1C(=O)c1cccnc1 (stereo unspecified) | . | . | . | . | . | 23368
CCC(Sc1ncccc1C(=O)OC(C)C)C(=O)NCc1ccco1 (stereo unspecified) | . | . | . | . | . | .
O=C(CSC1c2ccccc2C(=O)N1c1ccccc1)N1CCOCC1 (stereo unspecified) | . | . | . | . | . | .
Cc1ccc(CNC(=O)c2ccc(S(=O)(=O)N3CCCCC3)cc2)cc1 | . | . | . | . | . | .
O=C(/C=C/c1ccc([N+](=O)[O-])cc1)c1cccnc1 | . | . | . | . | . | .
Cn1c(N=Cc2ccc([N+](=O)[O-])cc2)c(N)c(=O)n(C)c1=O | . | . | . | . | . | .
CCCCOC(=O)C1=C(C)NC(=O)NC1c1ccc(OC)cc1 (stereo unspecified) | ? | . | . | . | . | .
Oc1ccc(/C=C/c2nc(-c3ccccc3O)n(-c3ccccc3)n2)cc1 | . | . | . | . | . | 24194
CCN(CC)C(=O)C1=C(C)NC(=O)NC1c1c(F)cccc1Cl (stereo unspecified) | . | . | . | . | . | 16958
SMILES | BoNT F protease | Anthrax LF inh2 | Mtb FBA inh | BoNT-A LC inh2 | GDH-TPI counter | Autofluor counter
Cc1cc(NC(=O)c2cc(-c3ccccc3)on2)n(-c2ccccc2)n1 | . | . | . | . | . | .
Cn1c(=O)n(CCc2ccccc2)c2ccccc21 | . | . | . | . | . | .
O=C(c1ccccc1C(=O)N1CCN(c2ccccc2)CC1)N1CCN(c2ccccc2)CC1 | . | . | . | . | . | .
Cc1cc(=O)oc2cc(NC(=O)CC3(CC(=O)O)CCCC3)ccc12 | ? | . | + | . | . | ?
Cc1c(C(=O)NNS(=O)(=O)c2ccccc2)sc(=S)n1C | . | . | . | . | . | .
O=C(NC1CCCCC1)c1ccc(-c2ccccc2[N+](=O)[O-])o1 | . | . | . | . | . | .
CCc1c(C)sc(NC(=O)c2ccco2)c1C(=O)N1CCCCC1 | . | . | . | . | . | 22698
COc1ccccc1/C=C/C=N/NC(=O)Cc1cccs1 | . | . | . | . | 32 | .
COc1cccc(CN2CCN(c3ncccn3)CC2)c1 | . | . | . | . | . | 22009
CC(=O)c1ccc(-c2ccc(/C=C(/Sc3n[nH]c(C)n3)C(=O)O)o2)cc1 | . | . | . | . | 39 | .
COc1ccc(OC)c(S(=O)(=O)Nc2cccc(F)c2)c1 | . | . | . | . | . | 16709
COc1cccc(-c2c(C(=O)N/N=C/c3ccncc3)nnn2-c2nonc2N)c1 | / | / | . | / | . | /
CCCC(NC(=O)COc1cc2c(c3oc(=O)c(C)c(C)c13)CCC(C)(C)O2)C(=O)O (stereo unspecified) | ? | . | + | . | . | .
CCOc1cc(C(C(=O)NCC2CCCO2)N(C(=O)Cn2nnc3ccccc32)c2ccccc2C)ccc1O (stereo unspecified) | . | . | . | . | . | .
COc1ccc(/C=N/N=C2/NC(=O)C(CC(=O)O)S2)cc1OCc1ccc(Cl)cc1Cl (stereo unspecified) | . | . | . | . | 35 | .
O=C(Nc1ccc(C2CCCCC2)cc1)C1CCCN(c2ncccn2)C1 (stereo unspecified) | . | . | . | ? | . | 22140
O=C(O)c1ccccc1C(=O)N1CCN(c2ccccc2)CC1 | . | . | . | . | . | .
CCOc1ccc(CCNC(=O)CS(=O)Cc2nc(-c3ccc(C)cc3)oc2C)cc1OCC (stereo unspecified) | / | / | . | / | . | /
Cc1cc2c(cc1S(=O)(=O)NC1CCCCC1C)OCC(=O)N2 (stereo unspecified) | . | . | . | . | . | .
Cc1ccc(-c2cn3cccnc3n2)cc1NC(=O)c1c(-c2ccccc2Cl)noc1C | . | . | + | . | . | .
O=c1[nH]c(=S)n(-c2cccc(Cl)c2)c(O)c1/C=N/N1CCOCC1 | ? | . | . | . | 35 | .
CS(=O)(=O)Nc1ccc(C(=O)Nc2ccccc2C(=O)N2CCCC2)cc1 | . | . | . | . | . | 20057
O=C(NC1CCCCC1)N1CCN(c2ncccn2)CC1 | . | . | . | . | . | 23207
Cc1cccc(NC(=O)CSCC(=O)N(C)CCOc2ccc(Cl)cc2)c1 | . | . | . | . | . | ?
COc1ccc(CN2CCN(CC=C(C)C)C(CCO)C2)cc1Cn1cncn1 (stereo unspecified) | . | . | . | . | . | .
Cc1cc(Br)ccc1NC(=O)CN(C)C(=O)CNC(=O)Cc1ccccc1 | . | . | . | . | . | .
O=c1nc(/C=C/c2ccc(Cl)cc2Cl)cc(C(F)(F)F)[nH]1 | / | / | . | / | 41 | /
CN(C)CCCOc1ccc(-c2ccc3nncn3c2)cn1 | . | . | . | . | . | .
Cc1cc(C)c(-c2cc(C(=O)Nc3c(C)n(C)n(-c4ccccc4)c3=O)[nH]n2)c(O)c1 | . | . | . | . | . | .
COc1ccc(CNC(=O)C2(C)Cc3c(-c4ccc(C(N)=O)cc4)ccnc3O2)cc1OC (stereo unspecified) | . | . | . | . | . | .
